# In ChEMBL document CHEMBL3988442, “University of Dundee, Small-Polar-MMV Screening Library” (2021):
# Among all 69,000 compounds or so, about 1,000 (1.4%) showed an effect of 50% or more. Shown is part of a subset that was picked to be rich in strong results.
# Tested on: Leishmania donovani
# Assay: Leishmania intramacrophage assay
# Format: functional, organism-based
# Design: scale not given: in the data most compounds retested in dose-response had high values
smiles,measurement,setting,value
COCCCC(=O)N1CCC(Nc2cccnn2)CC1,Percent Effect,30 µM,-18.1%
CNC(=O)[C@H]1CC[C@@H]2[C@@H](CCN2CCOCc2ccccc2)O1.O=C(O)C(F)(F)F,Percent Effect,"30.3 µM, […]",45.25%
Cc1cc(NC2CCc3nc(C(C)C)nn3C2)n2ncnc2n1 (configuration not stated),Percent Effect,"30.3 µM, […]",-19.33%
CC[C@@H](C)[C@H](NC(=O)Cn1ccc2c(Cl)cccc21)C(=O)O,Percent Effect,"30.3 µM, […]",7.093%
Cc1nnc(C(C)N(C)Cc2c(C)nn(-c3ccccc3C)c2C)o1 (configuration not stated),Percent Effect,"30.3 µM, […]",60.72%
Cc1nnc(C(C)N(C)Cc2c(C)nn(-c3ccccc3)c2C)o1 (configuration not stated),Percent Effect,"30.3 µM, […]",15.94%
CCc1nnc(C(C)N(C)Cc2c(C)nn(-c3ccccc3)c2C)o1 (configuration not stated),Percent Effect,"30.3 µM, […]",21.58%
O=C(NCC1(O)CCC1)c1cccc(-n2cccn2)c1,Percent Effect,"30.3 µM, […]",0.6562%
O=C(CSC1=NS(=O)(=O)c2cc(F)ccc2N1)c1ccc(Cl)cc1,Percent Effect,"30 µM, 30.03 µM",37.27%
O=C(CSC1=NS(=O)(=O)c2cc(F)ccc2N1)Nc1ccc(Cl)cc1,Percent Effect,"30.3 µM, […]",3.738%
O=S1(=O)N=C(SCc2ccc(Cl)cc2)Nc2ccc(F)cc21,Percent Effect,"30 µM, 30.03 µM",63.48%
CC(C)(C)c1cn(CC2CCCN(c3cnc4ccccc4n3)C2)nn1 (configuration not stated),Percent Effect,"30.3 µM, […]",23.01%
NC(=O)CN1CCC2(CC1)CC(=O)c1ccc3ccccc3c1O2,Percent Effect,"30.3 µM, […]",11.62%
CCOC(=O)CN1CCC2(CC1)CC(=O)c1ccc3ccccc3c1O2,Percent Effect,"30.3 µM, […]",52.56%
CN(C)C(=O)CN1CCC2(CC1)CC(=O)c1ccc3ccccc3c1O2,Percent Effect,"30.3 µM, […]",36.93%
Cc1nc(NC(=O)C2(C)CN(C)CCO2)sc1C.Cl (configuration not stated),Percent Effect,"30.3 µM, […]",1.58%
Cc1nc(Nc2nccs2)cc(C2CCCN2)n1.Cl (configuration not stated),Percent Effect,"30.3 µM, […]",34.17%
Cc1nc(Nc2ncc(C)s2)cc(C2CCCN2)n1.Cl (configuration not stated),Percent Effect,"30.3 µM, […]",56.27%
Cc1nc(Nc2nnc(C)s2)cc(C2CCCN2)n1.Cl (configuration not stated),Percent Effect,"30.3 µM, […]",-1.301%
COc1cc(/C=C/c2ncc(C(=O)O)s2)cc(Cl)c1OC,Percent Effect,30 µM,-16.83%
CCOc1c(Cl)cc(/C=C/c2ncc(C(=O)O)s2)cc1OC,Percent Effect,30 µM,26.63%
COc1cc(/C=C/c2ncc(C(=O)O)s2)cc(Cl)c1O,Percent Effect,"30 µM, 30.03 µM",50.87%
O=C1CNc2ncnc(Nc3cccc(Cn4cccn4)c3)c2N1,Percent Effect,"30.3 µM, […]",32.36%
O=C(Nc1ccccc1OCCc1ccccn1)N1CCOCC(O)C1 (configuration not stated),Percent Effect,"30.3 µM, […]",34.91%
O=C(Nc1ccccc1OCCc1ccccn1)N1CC[C@@H](O)C1,Percent Effect,"30.3 µM, […]",-41.47%
O=C(Nc1ccccc1OCCc1ccccn1)N1CCOCC1,Percent Effect,"30.3 µM, […]",51.44%
CC(C)CN1C(=O)C2(CCN(Cc3ccoc3)C2)c2ccccc21.O=C(O)C(F)(F)F (configuration not stated),Percent Effect,"30.3 µM, […]",-1.91%
O=C(O)C(F)(F)F.O=C(O)C(F)(F)F.OCCN1CC2(CCN(CC3CC3)CC2)c2ccccc21,Percent Effect,"30.3 µM, […]",75.39%
O=C(O)C(F)(F)F.O=C1CC2(CCN(CC3CCOC3)CC2)c2ccccc2N1CC1CC1 (configuration not stated),Percent Effect,"30.3 µM, […]",8.748%
CC(C)CN1C(=O)C2(CCN(Cc3cccs3)C2)c2ccccc21.O=C(O)C(F)(F)F (configuration not stated),Percent Effect,"30.3 µM, […]",1.991%
O=C(O)C(F)(F)F.c1cnc(N2CCC3(CC2)CN(CC2CC2)c2ccccc23)nc1,Percent Effect,"30 µM, 30.03 µM",24.73%
CC(C)CN1C(=O)C2(CCN(CC3CCOCC3)C2)c2ccccc21.O=C(O)C(F)(F)F (configuration not stated),Percent Effect,"30.3 µM, […]",64.12%
OC1(CN2CCCC2)COCCN(c2nccs2)C1 (configuration not stated),Percent Effect,"30.3 µM, […]",-9.416%
COCC1CN(S(=O)(=O)N(C)C)Cc2cnn(CC3CCCC3)c21.O=C(O)C(F)(F)F (configuration not stated),Percent Effect,"30.3 µM, […]",-10.54%
Cc1ccc(F)c(NC(=O)CCC(=O)N(C)Cc2cc(C3CC3)[nH]n2)c1,Percent Effect,"30.3 µM, […]",5.303%
COc1ccccc1CC(=O)NC(CC(=O)O)c1ccc(C)cc1 (configuration not stated),Percent Effect,"30.3 µM, […]",-0.7929%
COc1ccccc1Oc1ncccc1CNC(=O)CN1CCCC1=O,Percent Effect,"30.3 µM, […]",15.35%
Cc1cc(NC(=O)NCc2cccnc2OC(C)C)no1,Percent Effect,"30.3 µM, […]",23.81%
O=C(O)C(F)(F)F.O=C(O)C(F)(F)F.c1ccc(CN2CCc3nnc(CN4CCCCC4)n3CC2)nc1,Percent Effect,"30 µM, 30.03 µM",-31.83%
N[C@H]1CN(Cc2cnc(N3CCCC3)nc2)C[C@@H]1C1CC1,Percent Effect,"30.3 µM, […]",17.06%
CCc1cc(N2C[C@H](C3CC3)[C@@H](N)C2)nc(N2CCCC2)n1,Percent Effect,"30.3 µM, […]",72.46%
CNc1cc(C)nc(N2C[C@H](C3CC3)[C@@H](N)C2)n1,Percent Effect,"30.3 µM, […]",66.39%
Cc1cc(N2C[C@H](C3CC3)[C@@H](N)C2)nc(N2CCCCC2)n1,Percent Effect,"30.3 µM, […]",55.81%
CCc1cc(N2C[C@H](C3CC3)[C@@H](N)C2)nc(N2CCOCC2)n1,Percent Effect,"30.3 µM, […]",29.17%
CNc1cc(C)nc(N2C[C@@H](C(=O)O)[C@H](C3CC3)C2)n1,Percent Effect,"30.3 µM, […]",1.34%
CNc1cc(C)nc(N2C[C@H](NC(=O)C3CCOCC3)[C@@H](C3CC3)C2)n1,Percent Effect,"30.3 µM, […]",-19.84%
CC(C)Oc1cc(N2C[C@H](C3CC3)[C@@H](N)C2)nc(N)n1,Percent Effect,"30.3 µM, […]",15.53%
Cc1cc(C)nc(N2CCC(OCCN3CCCCC3)C2)n1 (configuration not stated),Percent Effect,"30.3 µM, […]",-14.11%
Nc1cc2c(nn1)CCN(C(=O)c1ccc(-c3ccco3)[nH]c1=O)C2,Percent Effect,"30.3 µM, […]",9.211%
O=c1cc(C2CCNCC2)nc(CCCc2ccccc2)[nH]1,Percent Effect,"30.3 µM, […]",27.29%
Cc1cc(NC(=O)CN2CCn3c(nnc3C(C)C)C2)n(C)n1,Percent Effect,30 µM,-15.63%
Cc1nsc(N2CCCN(C(=O)NCc3cc(C)on3)CC2)n1,Percent Effect,"30.3 µM, […]",8.411%
CN(CCNc1ncc2c(n1)CCN2c1ccccc1)S(C)(=O)=O,Percent Effect,"30.3 µM, […]",14.06%
Cc1cnn(CCC(=O)N2CCCC(c3cc(C(N)=O)[nH]n3)C2)c1 (configuration not stated),Percent Effect,"30 µM, 30.03 µM",2.466%
COc1ccccc1CC(=O)N1CCC(OCc2cccnc2)CC1,Percent Effect,"30.3 µM, […]",5.945%
Cc1ccccc1SC1CCN(C(=O)CCCS(N)(=O)=O)CC1,Percent Effect,"30.3 µM, […]",28.86%
Cc1ccccc1SC1CCN(C(=O)[C@H]2[C@@H]3CNC[C@@H]32)CC1,Percent Effect,"30.3 µM, […]",68.53%
Cc1ccccc1SC1CCN(C(=O)C2CNCC(=O)N2)CC1 (configuration not stated),Percent Effect,"30.3 µM, […]",24.39%
Cc1ccccc1SC1CCN(C(=O)C2CNC(=O)N2)CC1 (configuration not stated),Percent Effect,"30.3 µM, […]",-12.93%
CN1C[C@@H](N)C[C@H]1C(=O)N1CCC(Cc2ccc(F)cc2)CC1,Percent Effect,"30.3 µM, […]",8.715%
Cc1ccccc1SC1CCN(C(=O)[C@@H]2C[C@@H](N)CN2)CC1,Percent Effect,"30.3 µM, […]",56.56%
Cc1nc[nH]c1C(=O)N1CC[C@@H](NC(=O)c2ccccn2)[C@H](O)C1,Percent Effect,"30.3 µM, […]",11.08%
COCC1CC2(CCN(Cc3nccn3C)CC2)CN1c1ncccn1.O=C(O)C(F)(F)F (configuration not stated),Percent Effect,"30.3 µM, […]",11.88%
CC(=O)c1c(C)nn(CC(=O)N2CCCC2c2ccc(C(N)=O)s2)c1C (configuration not stated),Percent Effect,"30.3 µM, […]",42.8%
Cc1n[nH]c2ncc(CNC3CCCN(c4ncccn4)C3)cc12.Cl (configuration not stated),Percent Effect,"30.3 µM, […]",15.17%
Cc1cnc(N2CCn3c(CN4CCOCC4)nnc3C2)nc1.O=C(O)C(F)(F)F,Percent Effect,"30.3 µM, […]",30.81%
COC(=O)CNC(=O)Cn1ccc2ccc(F)cc21,Percent Effect,"30.3 µM, […]",14.64%
Cc1cc(Cl)cc(C)c1CNC1CCN(CC(=O)N(C)C)CC1,Percent Effect,"30.3 µM, […]",66.45%
Cc1nc(-c2c(C)noc2C)cc(C2CCN(CC(=O)N(C)C)CC2)n1,Percent Effect,"30.3 µM, […]",31.09%
CC(NC1CCN(CC(=O)N(C)C)CC1)c1cnn(C(C)C)c1 (configuration not stated),Percent Effect,"30.3 µM, […]",-44.29%
CC(C)Oc1cc(N2CCC(C(N)=O)CC2)nc(N)n1,Percent Effect,"30.3 µM, […]",14.18%
COc1ccc(C2CCCN2C(=O)c2cc3c([nH]c2=O)CCC3)cc1 (configuration not stated),Percent Effect,"30 µM, 30.03 µM",22.34%
O=C1CC2(CCSC2)C(=O)N1Cc1coc(-c2ccccc2)n1 (configuration not stated),Percent Effect,"30.3 µM, […]",4.889%
CNC(=O)N1CCCCC1CCNS(C)(=O)=O (configuration not stated),Percent Effect,"30.3 µM, […]",6.391%
Cc1nn(C)c(N(C)C)c1CNCc1ccccc1Cn1cncn1,Percent Effect,"30 µM, 30.03 µM",20.9%
O=C(O)C(c1ccc(Cl)c(F)c1)N1CCN(Cc2ccccn2)CC1 (configuration not stated),Percent Effect,"30.3 µM, […]",61.2%
Cc1cc(F)c(C(C(=O)O)N2CCN(Cc3ccccn3)CC2)cc1Cl (configuration not stated),Percent Effect,"30.3 µM, […]",5.04%
Cc1ccc(C(C(=O)O)N2CCCN(Cc3ccccn3)CC2)c(F)c1 (configuration not stated),Percent Effect,"30.3 µM, […]",23.66%
COCCC(=O)N1CCCC1c1nccc(C)n1 (configuration not stated),Percent Effect,"30.3 µM, […]",11.84%
Cl.Fc1cccc(CN2CCC(c3cc4ncccc4cn3)CC2)c1F,Percent Effect,"30.3 µM, […]",51.12%
Fc1cc(F)cc(CN2CCC(c3cc4ncccc4cn3)CC2)c1,Percent Effect,"30.3 µM, […]",29.54%
Cl.Fc1ccc(F)c(CN2CCC(c3cc4ncccc4cn3)CC2)c1,Percent Effect,"30.3 µM, […]",33.05%
Cn1nnnc1SCC(=O)N1CCN(C(=O)C2CC2c2cccs2)CC1 (configuration not stated),Percent Effect,"30.3 µM, […]",-0.756%
Cc1cnn(CCNCC(O)c2ccc3c(c2)OCCO3)c1 (configuration not stated),Percent Effect,"30.3 µM, […]",-28.04%
O[C@@H]1CN(CC2=Cc3cc(Cl)ccc3OC2)CC[C@H]1N1CCCCCC1,Percent Effect,"30.3 µM, […]",44.96%
CN1CCN([C@@H]2CCN(Cc3ccc4cc(F)ccc4n3)C[C@H]2O)CC1,Percent Effect,"30.3 µM, […]",33.38%
CN1CCN([C@@H]2CCN(CC3=Cc4cc(Cl)ccc4OC3)C[C@H]2O)CC1,Percent Effect,"30.3 µM, […]",96.13%
CNc1ncccc1C(=O)N1CCCC2(C1)C(=O)N(C)c1ccccc12 (configuration not stated),Percent Effect,"30.3 µM, […]",63.07%
Cc1c(O)cccc1C(=O)N1CCCC2(C1)C(=O)N(C)c1ccccc12 (configuration not stated),Percent Effect,"30.3 µM, […]",10.13%
CN1C(=O)C2(CCCN(C(=O)c3cccnc3O)C2)c2ccccc21 (configuration not stated),Percent Effect,"30.3 µM, […]",4.492%
O=C(NCC1(O)CCOc2ccccc21)Nc1ccccc1 (configuration not stated),Percent Effect,"30.3 µM, […]",35.58%
COCCN(C)C[C@@H]1CN(C(=O)c2cccc(C#N)c2)C[C@@H]1CO,Percent Effect,"30.3 µM, […]",-5.773%
CN(CCO)C[C@@H]1CN(C(=O)c2cccc(OC(F)F)c2)C[C@@H]1CO,Percent Effect,"30.3 µM, […]",59.47%
COCCN(C)C[C@@H]1CN(C(=O)c2cccc(Cl)c2)C[C@@H]1CO,Percent Effect,"30.3 µM, […]",-8.073%
COc1ccc(C(=O)N2CCCC2c2cnn(C)c2)cn1 (configuration not stated),Percent Effect,30 µM,3.221%
CN(Cc1ccco1)Cc1ccccc1CNC(=O)c1cnccn1,Percent Effect,"30.3 µM, […]",16.56%
CC(C)N(CCO)C(=O)c1cc(COc2ccc3c(c2)CCCC3)on1,Percent Effect,"30.3 µM, […]",15.58%
